Hits are enriched below; roughly 17% of the tested compounds scored in any of these assays.
TGFb inhibitor: blocks TGF-b signaling; HepG2 CAGA-GFP TGF-b/SMAD3 reporter, GFP fluorescence, 18 h; TGF-beta stimulated, 500 pg/mL final; Potency, µM (series often up to 46.1 µM), inactives show at the highest dose activity, negative = inhibition, hits mostly inhibitors; 1.2% of 410,000 active; further: on the % scale 0 is the no-effect control and ±100 the full control effect; nearly all actives have a fitted effect of over 65% in size
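HEPG2 CAGA-GFP cells (1000/well, DMEM with 1% FBS) were pre-incubated 2 h at 37 degrees C, given compound by pin tool, then stimulated with TGF-beta at 500 pg/mL final for 18 h before per-cell GFP fluorescence imaging.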
HepG2 viability: HepG2 cytotoxicity, counter-screen for TGF-b inhibitors; HepG2 CAGA-GFP viability, ATP luminescence, 18 h; Potency, µM (highest dose often 46.1 µM), inactives show at the top dose activity change, negative = cytotoxicity, usual class: cytotoxic; 0.76% of 410,000 active
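CellTiter-Glo luminescence gave cytotoxicity after 18 hours at 37 degrees C. The cells were HepG2 CAGA-GFP in 1% FBS DMEM, stimulated with 500 pg/mL TGF-beta after compound addition. %Activity was normalised to no-cell wells (complete cell-killing) and DMSO (no toxicity), and curves were fitted and classified.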
HT1080 IDH1KD tx: kills HT-1080 cells with IDH1 knockdown | AID 686971 | HT-1080 IDH1 knockdown viability, ATP luminescence, 48 h | 2% of 360,000 active | Potency, µM (top dose mostly 46.1 µM), for inactives: top-dose activity, negative = toxicity, hits mostly cytotoxic;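 further: 0% = DMSO wells and -100% = cell-free medium wells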
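CellTiter-Glo luminescence after 48 h compound exposure at 37 degrees C of IDH1-knockdown HT-1080 cells in 5% FBS RPMI. %Activity scaled between DMSO wells and cell-free media wells, with curves fitted and assigned curve classes.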
HT1080-NT tox: kills 2HG-producing HT-1080-NT fibrosarcoma cells; HT-1080-NT fibrosarcoma viability, CellTiter-Glo ATP luminescence, 48 h; AID 686970; Potency, µM (series often up to 46.1 µM), inactives show at the top dose activity, negative = less viability, usual class: cytotoxic; 1.6% of 360,000 active;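 further: NT is the 2HG producing partner of a matched IDH1 knockdown line; 0% = DMSO-treated cells and -100% = media-only wells without cells; nearly all actives have a fitted effect of over 55% in size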
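A 48-hour cytotoxicity screen used HT-1080-NT cells plated 2 hours before compound delivery. ATP-based CellTiter-Glo luminescence measured viability, normalized to DMSO and no-cell controls.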
DT40 TDP1 CPT: DT40-hTDP1 cell growth loss with CPT; 12% of 420,000 active; chicken DT40 Tdp1-/-;hTDP1 cells + 20 nM CPT, ATP luminescence, 48 h; AID 686979; Potency, µM (highest dose often 46.2 µM), for the others: at the top dose activity change, negative = growth inhibition, most hits filed as inhibitors; further: on the % scale 0 is the no-effect control and ±100 the full control effect; nearly all actives have a fitted effect of over 55% in size
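Chicken DT40 Tdp1-/- cells complemented with human TDP1, 400 cells/well, exposed to compounds plus 20 nM camptothecin for at least 48 h at 37 C; viability read as ATP content by CellTiter-Glo luminescence.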
TDP1 cell noCPT: qHTS for Inhibitors of human tyrosyl-DNA phosphodiesterase 1 (TDP1): qHTS in cells in absence of CPT; AID 686978, 2013; Potency, µM (titrated, usually from 46.2 µM), for inactives: at the top dose activity change, negative = growth inhibition, usual class: inhibitors; DT40 Tdp1-/- hTDP1 cells, no CPT, ATP luminescence, 48 h; 15% of 420,000 active; further: on the % scale 0 is the no-effect control and ±100 the full control effect; nearly all actives have a fitted effect of over 55% in size
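Chicken DT40 Tdp1-/- cells complemented with human TDP1, screened without camptothecin (DMSO vehicle only), 400 cells/well. Compounds pin-transferred, cells incubated at 37 °C for at least 48 hr. Growth read as ATP-dependent luminescence (CellTiter-Glo, 30 min at RT).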
The depositor's hits bear a star; ? = inconclusive; . = not tested or not shown; ! = a repeat was not active; [ ] = another dose, or the depositor's remark. The call rests on the fitted dose curve; in most records, active means well fitted curve in the direction sought with a large enough effect; inconclusive means small, poorly fitted or top-dose-only effect, or another doubt; inactive means no such curve, though single readings can be large; an effect the other way counts as inactive or inconclusive. Potency means the concentration at half of the fitted maximal effect.

SMILES | TGFb inhibitor | HepG2 viability | HT1080 IDH1KD tx | HT1080-NT tox | DT40 TDP1 CPT | TDP1 cell noCPT
CSc1ccc(/C=C/c2nc3ccccc3n2S(=O)(=O)c2ccc(Br)cc2)cc1 | ? | -97.4% | . | . | 14.6µM* | 10.3µM*
COc1ccc2nc(C)cc(SCC(=O)N/N=C/c3ccc(O)c(O)c3)c2c1 | 0.6% | -32.3% | -16.0% | -6.5% | ? | 29.1µM*
Cc1ccccc1C(=O)Nc1ccc(Br)cn1 | -0.9% | -27.1% | -6.2%[9.24 µM] | ? | 9.2µM* | 20.6µM*
O=S(=O)(c1ccc(Cl)cc1)c1nc(-c2ccccc2Br)oc1N1CCOCC1 | 0.2% | -21.2% | . | . | 18.4µM* | 23.1µM*
OCCN1CCN(c2cc(-c3ccc4ccccc4c3)nc3ccnn23)CC1 | 25.1% | -9.1% | 1.1% | -19.4% | 18.4µM* | ?
NNC(=O)Nc1cccc(C(F)(F)F)c1 | 13.6% | 2.3% | 13.5% | 7.5% | -6.6% | 19.0%
Cc1cc(SCC(=O)N/N=C/c2ccc(O)c(O)c2)nc2ccccc12 | -24.1% | -21.1% | ? | -28.9% | ? | ?
COc1ccc(C(CNC(=O)c2cc3ccccc3cc2OC)N2CCCC2)cc1 (configuration not stated) | 4.2% | -24.6% | -0.4% | -0.9% | ? | ?
Cc1ccc(S(=O)(=O)Nc2csc(C)c2C(=O)O)cc1 | -1.8% | -4.5% | 2.1% | 4.2% | 10.1% | 5.0%
Cc1ccc(-c2ccc(/C=C/C(=O)c3ccccc3)o2)cc1 | 14.6% | 0.0% | 1.6% | -4.6% | ? | 23.1µM*
COc1ccc(Cc2c(-c3ccc(C)cc3)nc3ccc(Cl)cn23)c(C)c1 | ? | -17.0% | ? | ? | 23.1µM* | 23.1µM*
O=C(Nc1cccc(C(=O)N2CCN(c3ccc(Cl)cc3)CC2)c1)c1nsc2ccccc12 | -10.5% | -37.6% | . | . | 14.6µM* | 10.3µM*
Oc1ccccc1/C=N/Nc1cc(N2CCCC2)nc(N2CCCC2)n1 | -25.1% | -56.9% | -11.9% | -2.3% | 11.6µM* | 11.6µM*
COc1cc(CN2CCOc3ccc(CN4CCN(CCO)CC4)cc3C2)ccc1F | . | . | . | . | 6.0%[9.04 µM] | -15.2%
O=CC(=Cc1ccccc1)c1ccccc1 | -2.8% | -4.8% | 0.8% | -1.1% | -4.4% | ?
Cc1ccc(-c2cnc(C3CC3)o2)cc1S(=O)(=O)Nc1cccc(C#N)c1 | 9.8% | -43.1% | . | . | 5.8µM* | 5.8µM*
CC(=O)N1c2ccc(S(=O)(=O)N(C)c3cc(C)ccc3C)cc2CC1C (configuration not stated) | -0.2% | -8.4% | 5.6% | 0.5% | ? | 23.1µM*
Cc1cc(C(=O)C(C)OC(=O)c2ccc(NC(=O)CC#N)cc2)c(C)n1-c1ccccc1 (configuration not stated) | 5.5% | 15.8% | -26.6% | ? | ? | 18.4µM*
Cc1ccc(OCCCC(=O)Nc2cc(S(=O)(=O)N3CCOCC3)ccc2N2CCOCC2)cc1 | -8.0% | 2.0% | 5.2% | -0.3% | 20.6µM* | 23.1µM*
CC(Sc1ccc(S(=O)(=O)N(C)C)cn1)C(=O)NC1CCCC1 (configuration not stated) | -2.6% | -1.2% | -5.7% | 0.7% | -3.1% | 5.4%
O=C(c1ccc(F)cc1)C(CCCCCC(CN1CCOCC1)C(=O)c1ccc(F)cc1)CN1CCOCC1 (configuration not stated) | -2.4% | -26.2% | ? | ? | ? | 18.4µM*
CCOc1cc(-c2c(C#N)c(N)nc3c2CCCC3)ccc1O | -10.7% | -4.1% | -7.7% | -9.5% | ? | 20.6µM*
O=C(NCc1ccccc1)c1cc(C2CCCCN2S(=O)(=O)c2cccs2)on1 (configuration not stated) | 45.3% | 1.9% | -6.4% | 1.3% | ? | ?
COCc1cc(=O)n2c([nH]c3ccccc32)c1C#N | -2.2% | -30.5% | 0.0% | 0.0% | -20.4% | ?
COc1ccc(OC)c(NC(=O)Nc2ccccc2C)c1 | -13.9% | -17.7% | 19.9% | 24.3% | 0.3% | -9.9%
SMILES | TGFb inhibitor | HepG2 viability | HT1080 IDH1KD tx | HT1080-NT tox | DT40 TDP1 CPT | TDP1 cell noCPT
O=C(O)c1nn2c(C(F)(F)F)cc(-c3cccs3)nc2c1Cl | 2.7% | 10.9% | 21.3% | 3.8% | -23.5% | ?
O=C(O)CCC(=O)N1CCN(S(=O)(=O)c2ccc3ccccc3c2)CC1 | 2.1% | -6.3% | -1.9% | -8.4% | -20.6% | ?
COc1ccc(OC)c2c1sc(=NC(=O)c1cccc(N3C(=O)CCC3=O)c1)n2C | 9.1% | -17.3% | 5.8% | -0.4% | -9.8% | ?
CCOC(=O)[C@@H]1[C@H]2COc3ccc(Br)cc3[C@@H]2N2C(=O)N(c3ccc(C(F)(F)F)cc3)C(=O)[C@]12C | 1.1% | -10.1% | 6.1% | -3.9% | ? | 16.4µM*
Cc1ccc(OCCN2CCN(c3nc(NCc4ccco4)c4ccccc4n3)CC2)cc1 | ? | -112.8% | -14.3% | -12.0% | ? | 14.6µM*
CCOC(=O)Cc1ccc(Nc2nc(NCCOC)nc3ccsc23)cc1 | -14.6% | -27.8% | -17.2% | -1.4% | 13µM* | 14.6µM*
CCOc1ccc(NC(=O)CCCn2c(C)c3cnn(-c4ccccc4)c(=O)c3c2C)cc1 | -7.9% | 5.7% | . | . | ? | ?
O=C(NCc1ccc2c(c1)CCN2C(=O)c1ccccc1)c1ccc(Br)o1 | 33.0% | -0.1% | . | . | ? | ?
COc1ccc(NC(=O)C2(C)CCN2Cc2ccc3ccccc3c2)cc1OC (configuration not stated) | ? | -38.6% | ? | -20.8% | ? | ?
CCOC(=O)c1cc2c(=O)n3ccccc3nc2n(CCOC)c1=NC(=O)c1c(-c2c(F)cccc2Cl)noc1C | 20.2% | -3.5% | ? | ? | ? | 18.4µM*!
CC1(C)S[C@@H]2[C@H](NC(=O)[C@H](N)c3ccccc3)C(=O)N2[C@H]1C(=O)OC1OC(=O)c2ccccc21 (some centres not stated) | -7.7% | -24.1% | -4.1% | 3.0% | 11.6µM* | 8.2µM*
CC(C)(C)NC(=O)CSc1nsc(SCC(=O)NC(C)(C)C)c1C#N | -5.0% | -29.8% | -4.9% | -1.6% | 23.1µM* | 16.4µM*
CCCc1nc2oc3c(OC)ncnc3c2c2c1COC(C)(C)C2 | 7.7% | -12.1% | 3.8% | 3.9% | ? | 20.6µM*
CN(C)C(CNC(=O)CNC(=O)c1ccc2ccccc2c1)c1ccccc1 (configuration not stated) | 12.8% | -12.6% | 2.6% | -9.6% | 5.7% | -6.7%

From PubChem BioAssay
